# In the library only some 19% were active in any assay of this set; here they are far more common.
# DT40 TDP1 no CPT: qHTS for Inhibitors of human tyrosyl-DNA phosphodiesterase 1 (TDP1): qHTS in cells in absence of CPT; DT40 Tdp1-/- hTDP1 cells, no CPT, ATP luminescence, 48 h; Potency, µM (titrated, usually from 46.2 µM), hits mostly inhibitors; hit rate 15% among 420,000; AID 686978, 2013; note: nearly all actives have a fitted effect of over 55% in size
#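 Stably hTDP1-transfected Tdp1-null chicken DT40 cells were treated with library compounds minus camptothecin and grown for at least 48 hr at 37 °C, after which cellular ATP was quantified by luminescence.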
# HT1080-NT tox: kills 2HG-producing HT-1080-NT fibrosarcoma cells | AID 686970 | HT-1080-NT fibrosarcoma viability, CellTiter-Glo ATP luminescence, 48 h | Potency, µM (top dose mostly 46.1 µM), hits mostly cytotoxic | hit rate 1.6% among 360,000;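 note: NT is the 2HG producing partner of a matched IDH1 knockdown line; nearly all actives have a fitted effect of over 55% in size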
#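 Viability of the 2HG-overproducing fibrosarcoma line after 48 hours of compound exposure at 37 degrees C was determined by luminescence with CellTiter-Glo, and concentration-effect curves were then fitted and categorized.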
# DT40 TDP1 CPT: growth inhibition of DT40 Tdp1-/-;hTDP1 cells with camptothecin (screen for TDP1 inhibitors) | hit rate 12% among 420,000 | AID 686979 | Potency, µM (series often up to 46.2 µM), most hits filed as inhibitors | chicken DT40 Tdp1-/-;hTDP1 cells + 20 nM CPT, ATP luminescence, 48 h; note: nearly all actives have a fitted effect of over 55% in size
#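 Cell growth measured by CellTiter-Glo luminescence after a minimum 48 h, 37 C compound exposure with 20 nM CPT in Tdp1-knockout DT40 cells stably expressing hTDP1, seeded 400/well; qHTS titration format.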
# KB-V1 cytotox: KB-V1 MDR subline cytotoxicity; KB-V1 MDR cells viability, CellTiter-Glo, 72 h; Potency, µM (highest dose often 46.1 µM), usual class: cytotoxic; hit rate 3.4% among 400,000; AID 1347076; note: nearly all actives have a fitted effect of over 60% in size
#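 Readout: CellTiter-Glo luminescence, 10 min after addition. Cells: KB-V1 MDR subline, 72 h at 37 degrees C with compound. Analysis: corrected, normalized data fitted to concentration-effect curves.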
# HT1080 IDH1KD tx: kills HT-1080 cells with IDH1 knockdown; HT-1080 IDH1 knockdown viability, ATP luminescence, 48 h; Potency, µM (series often up to 46.1 µM), hits mostly cytotoxic; hit rate 2% among 360,000; AID 686971
#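 IDH1KD HT-1080 cells, 750/well, RPMI + 5% FBS; compound pinned after 2 h settling; 48 h, 37 °C; CellTiter-Glo luminescence; % activity normalised to DMSO and no-cell wells; curves fitted, classed by r2 and efficacy.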
# KB-3-1 tox: kills parental KB-3-1 adenocarcinoma cells; Potency, µM (doses to about 46.1 µM), actives largely listed as cytotoxic; KB-3-1 viability, CellTiter-Glo ATP luminescence, 72 h; AID 1347075; hit rate 1.4% among 400,000; note: nearly all actives have a fitted effect of over 60% in size
#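 Parental KB-3-1 adenocarcinoma cells in phenol-red-free DMEM with 10% FBS were pin-treated with compounds at several concentrations, incubated 72 h at 37 °C, and viability read by CellTiter-Glo luminescence; concentration-effect curves were fitted after normalization.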
# A number is an active result; - = inactive; ? = inconclusive; . = no result given; ! = not active in a repeat; [ ] = remark or other dose. Calls come from the whole dose curve; as a rule, active = well fitted curve in the direction sought with a large enough effect; inconclusive = small, poorly fitted or top-dose-only effect, or another doubt; inactive = no such curve, though single readings can be large; an effect the other way counts as inactive or inconclusive.
SMILES,DT40 TDP1 no CPT,HT1080-NT tox,DT40 TDP1 CPT,KB-V1 cytotox,HT1080 IDH1KD tx,KB-3-1 tox
CCOC(=O)c1c(C)c(C(=O)Nc2cc(OC)ccc2OC)c(C)n1CC,18µM,7.1µM,6.5µM,-,7.1µM,-
OC(CC#CCN1CCCCCC1)(c1ccccc1)C1CCCC1 (stereo unspecified),?,-,?,-,-,?
O=C1NCN(c2ccccc2)C12CCN(C(CCc1ccccc1)c1nnnn1C1CCCCC1)CC2 (stereo unspecified),?,?,?,?,26µM,?
COc1ccc(C(=O)NC(=S)NNC(=O)c2cccnc2)cc1,?,-,?,?,-,-
CCC1=Nc2cc(C(=O)N3CCC4(CC3)OCCO4)ccc2Sc2ccc(Br)cc21,?,-,?,-,-,?
Cc1ccc(-n2c(O)c(/C=N/c3ncc(Br)cc3Br)c(=O)[nH]c2=O)cc1,9.2µM,-,?,-,-,-
COC(=O)C1=C(c2ccc(-c3ccccc3)c(F)c2)C[C@@H]2CC[C@H]1N2C(=O)NCCc1ccccc1,16µM,-,?,?,?,?
CCOP(=O)(OCC)C(O)c1cccc([N+](=O)[O-])c1 (stereo unspecified),-,-,-,-,-,-
Nc1ccccc1C(=O)OCC(=O)Nc1ccc(Br)cc1F,-,-,-,-,-,-
CCc1cccc(CC)c1NC(=S)N1CC2CC(C1)c1cccc(=O)n1C2 (stereo unspecified),-,-,-,-,?,-
CN1C2CCC1CC(OC(=O)c1ccc([N+](=O)[O-])cc1)C2 (stereo unspecified),-,-,-,-,-,-
COc1ccc2c(c1OC)C(=O)O[C@@H]2[C@H]1c2cc3c(cc2CCN1C)OCO3,-,?,-,?,-,-
COc1ccc(CN2CCN(C(=O)Cn3c(=O)oc4cc(Cl)ccc43)CC2)c(OC)c1OC,?,-,10µM,-,-,-
CCN(C[C@H]1N[C@@](CC)(C(=O)OC)[C@H]2C(=O)N(Cc3ccccc3)C(=O)[C@@H]12)S(=O)(=O)c1ccc(OC)cc1,?,-,23µM,-,-,-
COc1cc2c(cc1C=O)OCO2,-,-,-,?,-,-
CCc1ccc(N2C(=O)NC(=O)/C(=C/c3cccn3CCOc3ccc(C(C)CC)cc3)C2=O)cc1 (stereo unspecified),15µM,-,?,-,-,-
CCCCCCC(C)OC(=O)COc1ccc(Cl)cc1Cl (stereo unspecified),-,.,-,.,.,.
CCc1ccc(NC(=O)c2ccc3oc(=O)n(Cc4ccccc4)c3c2)cc1,18µM,.,?,-,.,?
COc1ccc(CCNC(=O)c2ccc3c(c2)N(Cc2cccc(Cl)c2)C(=O)CS3)cc1OC,23µM,.,21µM,?,.,-
CCCNS(=O)(=O)c1ccc(OCC(=O)N2CCN(Cc3ccc4c(c3)OCO4)CC2)cc1,12µM,-,?,?,-,-
CCCCC/C=C\C/C=C\C/C=C\C/C=C\CCCC(=O)O,24µM!,.,30µM!,.,.,.
CC1C(=O)OC2O[C@]3(C)CC[C@H]4C(C)CCC1[C@]24OO3 (stereo partly specified),1.2µM,.,7.3µM,.,.,.
COC(=O)C1=C(c2ccccc2)C[C@@H]2CC[C@H]1N2C(=O)NCCNC(C)=O,-,-,-,-,-,-
Cn1c(O)c(/C=C2\C=c3ccccc3=NC2=O)c(=O)n(C)c1=O,-,-,?,-,-,-
C(=NN1CCCCCC1)c1c[nH]c2ccccc12,-,-,-,-,-,-
c1ccc2c(CN3CCCCCCC3)c[nH]c2c1,1.46µM,-,0.651µM,14.6µM,?,20.6µM
CN1CC[C@@]2(C)c3cc(O)ccc3N(C)C12 (stereo partly specified),?,.,4µM,?,.,?
Cc1cc(NC(=O)CCC(=O)N2CCC3(CC2)OCCO3)no1,-,-,-,-,-,-

# Screening results deposited in PubChem BioAssay by National Center for Advancing Translational Sciences (NCATS).
